Test results published in PubChem BioAssay (NCI).
The panel holds about 79,000 compounds, 15% with a hit somewhere; the sample as a whole holds those more often. A number with no mark means an inactive call. Active and inactive are the calls of the source. Cut-off read from the data, not from the text of the source: active = growth inhibition above about 70%; inactive = the rest.

Experiments:
[1] = NCI Yeast Anticancer Drug Screen. Data for the rad50 strain (AID 155);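 note: 0% = growth of vehicle-only cultures of the same strain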; details: S. cerevisiae rad50 strain growth inhibition; at 50.0 µM; hits give high values
How it was run: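 Readout: growth inhibition relative to vehicle-treated cultures. Compound exposure was carried out in a genetically defined yeast strain deficient in DNA damage repair.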

[2] = NCI Yeast Anticancer Drug Screen. Data for the mec2-1 strain (AID 157); details: S. cerevisiae mec2-1 strain, at 50.0 µM, hits give high values
How it was run: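 Growth inhibition is read against vehicle-treated controls after compound exposure of the mec2-1 yeast strain, which is defective in DNA damage repair or cell cycle control.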

[3] = NCI Yeast Anticancer Drug Screen. Data for the sgs1 mgt1 strain (AID 161);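 note: 0% = growth of cultures given vehicle only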; details: S. cerevisiae sgs1 mgt1 strain, at 50.0 µM, hits give high values
How it was run: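 This yeast growth screen uses a strain with defined DNA-repair lesions; compound-treated growth is compared with vehicle-treated growth.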

[4] = NCI Yeast Anticancer Drug Screen. Data for the cln2 rad14 strain (AID 165);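 note: 0% = growth equal to vehicle treated cultures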; details: S. cerevisiae cln2 rad14 strain, at 50.0 µM, hits give high values
How it was run: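 Growth inhibition, relative to vehicle-treated controls, is the read-out. The test organism is a yeast strain with defined genetic alterations, cln2 rad14.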

[5] = NCI Yeast Anticancer Drug Screen. Data for the bub3 strain (AID 167); details: S. cerevisiae bub3 mutant strain, at 50.0 µM, hits give high values
How it was run: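 Readout: yeast growth inhibition, expressed relative to vehicle-only wells. The test organism is a mutant strain from a panel with lesions in DNA repair or checkpoint genes.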

[6] = NCI Yeast Anticancer Drug Screen. Data for the mlh1 rad18 strain (AID 175); details: S. cerevisiae mlh1 rad18 strain growth inhibition; at 50.0 µM; hits give high values
How it was run: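 Cells of a genetically altered yeast strain, deficient in DNA damage repair, were treated with compound. Their growth was then compared with that of vehicle-treated cultures to give inhibition.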

Compound: C=C1C(O)CC2C(O)C3(C)CCC(C)(C)C3C12O (stereo not given)
- growth inhibition [1]: 3.55%
- growth inhibition [2]: 1.2%
- growth inhibition [3]: 12.2%
- growth inhibition [4]: 15.3%
- growth inhibition [5]: -0.25%
- growth inhibition [6]: 11.7%

Compound: O=C(O)c1ccc(C(=O)C2CC(C(=O)O)CCC2S(=O)(=O)O)cc1 (stereo not given)
- growth inhibition [1]: -10.1%
- growth inhibition [2]: 11.8%
- growth inhibition [3]: -19.8%
- growth inhibition [4]: -30.6%
- growth inhibition [5]: -0.4%
- growth inhibition [6]: 17.1%

Compound: O=CC(NC(=O)OCc1ccccc1)C(O)C(O)C(O)CO (stereo not given)
- growth inhibition [1]: -15.3%
- growth inhibition [2]: 2.7%
- growth inhibition [3]: 1.75%
- growth inhibition [4]: -6.3%
- growth inhibition [5]: -15.9%
- growth inhibition [6]: -16.9%

Compound: Clc1ccc(C2OCCO2)cc1
- growth inhibition [1]: 12.2%
- growth inhibition [2]: 3.95%
- growth inhibition [3]: 11.2%
- growth inhibition [4]: 3.35%
- growth inhibition [5]: -0.35%
- growth inhibition [6]: 14.3%

Compound: Cc1ccc(S(=O)(=O)NC(Cc2ccccc2)C(=O)NCc2cccnc2)cc1 (stereo not given)
- growth inhibition [1]: 23.6%
- growth inhibition [2]: -8.4%
- growth inhibition [3]: 5.2%
- growth inhibition [4]: 4.45%
- growth inhibition [5]: -4.1%
- growth inhibition [6]: 4.65%

Compound: O=[N+]([O-])c1ccc(C[N+]2(CCC[N+]3(Cc4ccc([N+](=O)[O-])cc4)CCCC3)CCCC2)cc1
- growth inhibition [1]: -1.6%
- growth inhibition [2]: -18.2%
- growth inhibition [3]: -2.1%
- growth inhibition [4]: 10.7%
- growth inhibition [5]: 8.75%
- growth inhibition [6]: 2.3%

Compound: Cc1c(COC(=O)NC(C)C)c(COC(=O)NC(C)C)c2n1CS(=O)(=O)C2
- growth inhibition [1]: -16.2%
- growth inhibition [2]: 6.55%
- growth inhibition [3]: -3.2%
- growth inhibition [4]: 7.3%
- growth inhibition [5]: -5.7%
- growth inhibition [6]: 6.35%

Compound: CCCC(O)C(CC)[N+](=O)[O-] (stereo not given)
- growth inhibition [1]: 13.6%
- growth inhibition [2]: 0.95%
- growth inhibition [3]: 5%
- growth inhibition [4]: 3.65%
- growth inhibition [5]: 0.1%
- growth inhibition [6]: 5.75%

Compound: Cc1cccc(C)c1N1C(=O)C(=O)C(c2nc3ccccc3s2)C(=Nc2cccc3c(=O)[nH][nH]c(=O)c23)C1=O (stereo not given)
- growth inhibition [1]: 30.5%
- growth inhibition [2]: 13.9%
- growth inhibition [3]: 17.6%
- growth inhibition [4]: 23.2%
- growth inhibition [5]: 0.95%
- growth inhibition [6]: 23.7%

Compound: Cc1nn(-c2ccccc2)c2c1N=C(C(=O)O)CC(c1ccccc1)=N2
- growth inhibition [1]: 18.7%
- growth inhibition [2]: 25.9%
- growth inhibition [3]: 23.9%
- growth inhibition [4]: 28.1%
- growth inhibition [5]: 16.7%
- growth inhibition [6]: 13.8%

Compound: Cc1c(C=O)cc(-c2ccccc2)n1C
- growth inhibition [1]: -16.2%
- growth inhibition [2]: -3.25%
- growth inhibition [3]: -4.85%
- growth inhibition [4]: -8.45%
- growth inhibition [5]: -7.1%
- growth inhibition [6]: -1.6%

Compound: CCOC(=O)NN(C(=O)OCC)C(C)(C)C(C)=O
- growth inhibition [1]: 7.3%
- growth inhibition [2]: 5.35%
- growth inhibition [3]: 5.15%
- growth inhibition [4]: -29.2%
- growth inhibition [5]: 17.8%
- growth inhibition [6]: 12.1%

Compound: CCCCCCCCCCCCCCCCS(=O)(=O)N/N=C(/c1cccc(N)c1)N1CCOCC1
- growth inhibition [1]: -29.6%
- growth inhibition [2]: -40.8%
- growth inhibition [3]: -13.2%
- growth inhibition [4]: 4.2%
- growth inhibition [5]: -7.75%
- growth inhibition [6]: -21.2%

Compound: COc1cccc2c1C(=O)c1c(O)c3c(c(O)c1C2=O)C[C@@](O)(c1csc(-c2ccncc2)n1)C[C@@H]3OC1CC(N)C(O)C(C)O1 (stereo not given in full)
- growth inhibition [1]: 22.8%
- growth inhibition [2]: 15.4%
- growth inhibition [3]: 17.2%
- growth inhibition [4]: 32.2%
- growth inhibition [5]: -2.25%
- growth inhibition [6]: 25.8%

Compound: CCOC(=O)N1CCN(c2ccc3ccc(N)nc3n2)CC1
- growth inhibition [1]: 22.1%
- growth inhibition [2]: -12.7%
- growth inhibition [3]: 28.8%
- growth inhibition [4]: -4.65%
- growth inhibition [5]: 18.9%
- growth inhibition [6]: 16.9%

Compound: CNc1nc(N)nc(N)c1N1CCN(c2ccc(C(=O)O)cc2)CC1
- growth inhibition [1]: 13.3%
- growth inhibition [2]: -0.8%
- growth inhibition [3]: 19.8%
- growth inhibition [4]: 9.95%
- growth inhibition [5]: 17.2%
- growth inhibition [6]: 16.6%

Compound: CCC(C)(CC)OC(=O)c1ccc([N+](=O)[O-])cc1
- growth inhibition [1]: -0.35%
- growth inhibition [2]: -0.45%
- growth inhibition [3]: 5.05%
- growth inhibition [4]: -7.4%
- growth inhibition [5]: 2.85%
- growth inhibition [6]: 43.3%

Compound: Nc1cc2c(cc1Br)-c1c(C(=O)O)cccc1C2=O
- growth inhibition [1]: -20%
- growth inhibition [2]: 9.3%
- growth inhibition [3]: -2.4%
- growth inhibition [4]: 7.1%
- growth inhibition [5]: 11.2%
- growth inhibition [6]: -13.1%

Compound: CC(=O)OCCCC(=O)Nc1cc([N+](=O)[O-])ccc1OCc1ccccc1
- growth inhibition [1]: 12.4%
- growth inhibition [2]: -3.35%
- growth inhibition [3]: 3.45%
- growth inhibition [4]: -6.35%
- growth inhibition [5]: 5.7%
- growth inhibition [6]: 8.45%

Compound: O=P(O)(CP(=O)(c1ccccc1)c1ccccc1)c1ccccc1
- growth inhibition [1]: 15.3%
- growth inhibition [2]: 7.25%
- growth inhibition [3]: 15.9%
- growth inhibition [4]: 16.2%
- growth inhibition [5]: 5.9%
- growth inhibition [6]: 10.9%

Compound: CCNC(=O)COc1ccc(Br)cc1Br
- growth inhibition [1]: -3.7%
- growth inhibition [2]: -5.2%
- growth inhibition [3]: -3.8%
- growth inhibition [4]: 11.2%
- growth inhibition [5]: 8.4%
- growth inhibition [6]: 15.2%

Compound: CC(C)([NH-])C[NH-].O=C(O)CCO.[Pt+2]
- growth inhibition [1]: 27.8%
- growth inhibition [2]: -8.8%
- growth inhibition [3]: -2.8%
- growth inhibition [4]: 17.6%
- growth inhibition [5]: 8.65%
- growth inhibition [6]: 14.2%

Compound: CN(C)CCCOc1nc2c(c(=O)n(C)c(=O)n2C)n1C (tested in a mixture with another compound)
- growth inhibition [1]: 0.9%
- growth inhibition [2]: 8.9%
- growth inhibition [3]: -19.9%
- growth inhibition [4]: -9.35%
- growth inhibition [5]: -18.9%
- growth inhibition [6]: -7.15%

Compound: CCCOC(=O)COc1ccccc1
- growth inhibition [1]: 10.1%
- growth inhibition [2]: 5.7%
- growth inhibition [3]: -4.3%
- growth inhibition [4]: -45%
- growth inhibition [5]: -11.4%
- growth inhibition [6]: 2.4%

Compound: COc1ccc(OC)c(CC(N)=O)c1
- growth inhibition [1]: -5.5%
- growth inhibition [2]: 4.6%
- growth inhibition [3]: -0.9%
- growth inhibition [4]: -23.8%
- growth inhibition [5]: 21.4%
- growth inhibition [6]: -8.85%

Compound: O=P(O)(O)OC1C(OP(=O)(O)O)C(OP(=O)(O)O)C(OP(=O)(O)O)C(OP(=O)(O)O)C1OP(=O)(O)O.[Zn+2] (stereo not given)
- growth inhibition [1]: -24.7%
- growth inhibition [2]: -4.8%
- growth inhibition [3]: -16.6%
- growth inhibition [4]: 9.6%
- growth inhibition [5]: -23%
- growth inhibition [6]: -6.2%

Compound: C=CC1C(OC2OC(CO)C(O)C(O)C2O)OC=C(C(=O)OC)C1CC1CC(=O)CC(CCc2ccc(O)cc2)O1 (stereo not given)
- growth inhibition [1]: 1.8%
- growth inhibition [2]: -10.1%
- growth inhibition [3]: -4.9%
- growth inhibition [4]: 1.45%
- growth inhibition [5]: -13.9%
- growth inhibition [6]: -76.2%

Compound: C[C@]12CCC(=O)C=C1CC[C@@H]1[C@@H]2[C@@H](O)C[C@@]2(C)[C@H]1CC[C@]2(O)C(=O)CO
- growth inhibition [1]: 12.7%
- growth inhibition [2]: 2.25%
- growth inhibition [3]: -31.6%
- growth inhibition [4]: 7%
- growth inhibition [5]: -30.1%
- growth inhibition [6]: -35%

Compound: Cn1c(=O)c2c(ncn2CCN2CCNCC2)n(C)c1=O
- growth inhibition [1]: 13.8%
- growth inhibition [2]: -12.8%
- growth inhibition [3]: 0.2%
- growth inhibition [4]: -37.5%
- growth inhibition [5]: 25.4%
- growth inhibition [6]: 3.9%

Compound: Br
- growth inhibition [1]: -11.7%
- growth inhibition [2]: -33.1%
- growth inhibition [3]: -54.9%
- growth inhibition [4]: -20%
- growth inhibition [5]: -30.6%
- growth inhibition [6]: -44.1%

Compound: COc1cc(NCCCN(CC(C)C)CC(C)C)c2ncccc2c1Cl
- growth inhibition [1]: 27.5%
- growth inhibition [2]: 26.1%
- growth inhibition [3]: 55%
- growth inhibition [4]: 19.8%
- growth inhibition [5]: 27.3%
- growth inhibition [6]: 38.4%

Compound: NC(=O)c1ccc[n+](-c2ccc([N+](=O)[O-])cc2[N+](=O)[O-])c1
- growth inhibition [1]: 79.3% (active)
- growth inhibition [2]: 54.6%
- growth inhibition [3]: 80.2% (active)
- growth inhibition [4]: 39.8%
- growth inhibition [5]: 17.3%
- growth inhibition [6]: 63.4%

Compound: Clc1ccccc1C(Nc1ncccn1)Nc1ncccn1
- growth inhibition [1]: 11.1%
- growth inhibition [2]: 15%
- growth inhibition [3]: -8.05%
- growth inhibition [4]: -0.25%
- growth inhibition [5]: 41%
- growth inhibition [6]: 13.1%

Compound: CC1(c2ccccc2)SCCS1
- growth inhibition [1]: 4.9%
- growth inhibition [2]: 2.05%
- growth inhibition [3]: -7.7%
- growth inhibition [4]: -34.3%
- growth inhibition [5]: -13.9%
- growth inhibition [6]: -6.4%

Compound: CCOC(=O)C1=[N+]([O-])OC2=C(O)CCCC21 (stereo not given)
- growth inhibition [1]: 5.7%
- growth inhibition [2]: 2.25%
- growth inhibition [3]: 9.05%
- growth inhibition [4]: -8.85%
- growth inhibition [5]: 2.4%
- growth inhibition [6]: -19.3%

Compound: CCCCCCCCn1c(C)nc2c(cnn2C)c1=O
- growth inhibition [1]: -9.6%
- growth inhibition [2]: -19.2%
- growth inhibition [3]: -6.15%
- growth inhibition [4]: 20.9%
- growth inhibition [5]: 36.1%
- growth inhibition [6]: 4.8%

Compound: CC(C)=CC1C(COCc2cc3c(cc2Br)OCO3)C1(C)C (stereo not given)
- growth inhibition [1]: -12.3%
- growth inhibition [2]: -9.45%
- growth inhibition [3]: 3%
- growth inhibition [4]: -34.2%
- growth inhibition [5]: -7.05%
- growth inhibition [6]: -3.95%

Compound: CC1(C)C=C(S(=O)(=O)c2ccccc2)Oc2ccccc2O1
- growth inhibition [1]: 15.3%
- growth inhibition [2]: 8%
- growth inhibition [3]: 24.2%
- growth inhibition [4]: 9.2%
- growth inhibition [5]: 47.8%
- growth inhibition [6]: 31.9%

Compound: CCOC(=O)C1C(C)NC(C)C(C(=O)OCC)C1C (stereo not given)
- growth inhibition [1]: 15.9%
- growth inhibition [2]: 1.05%
- growth inhibition [3]: 3.4%
- growth inhibition [4]: -44.5%
- growth inhibition [5]: 5.3%
- growth inhibition [6]: 26.1%

Compound: COc1ccc(N=Nc2c(C)c(C#N)c(=S)n(C3OC(CO)C(O)C(O)C3O)c2-c2ccccc2)cc1 (stereo not given)
- growth inhibition [1]: 0.55%
- growth inhibition [2]: 2.85%
- growth inhibition [3]: 20.1%
- growth inhibition [4]: 10.7%
- growth inhibition [5]: 11.8%
- growth inhibition [6]: 23.9%
